# Source: article PMC11006913
# How the values were obtained:
# Assay in all cases: PBM; 200 nM protein, PBS
# Conditions in all cases: dsDNA, one strand shown
# ALX4 [1] = target: ALX4 (Homo sapiens, UniProt Q9H161 200-286)
# ALX4 [2] = target: ALX4 (Homo sapiens, UniProt Q9H161 200-286, Q225E)
# HOXB6 [3] = target: HOXB6 (Homo sapiens, UniProt P17509 132-218, K202E)
# HOXB6 [4] = target: HOXB6 (Homo sapiens, UniProt P17509 132-218)
# PRRX1 [5] = target: PRRX1 (Homo sapiens, UniProt P54821 80-166, F113S)
# Chain of PRRX1 (Homo sapiens, UniProt P54821 80-166, F113S) (P54821 80-166 F113S): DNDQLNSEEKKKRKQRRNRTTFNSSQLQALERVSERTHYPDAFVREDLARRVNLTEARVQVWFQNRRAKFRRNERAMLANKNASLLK
# PRRX1 [6] = target: PRRX1 (Homo sapiens, UniProt P54821 80-166)
# Chain of PRRX1 (Homo sapiens, UniProt P54821 80-166) (P54821 80-166): as the sequence (P54821 80-166 F113S) above, with S34F counted along it
# Chain of ALX4 (Homo sapiens, UniProt Q9H161 200-286) (Q9H161 200-286): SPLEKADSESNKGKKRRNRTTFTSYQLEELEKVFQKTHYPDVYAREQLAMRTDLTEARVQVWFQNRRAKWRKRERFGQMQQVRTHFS
# Chain of ALX4 (Homo sapiens, UniProt Q9H161 200-286, Q225E) (Q9H161 200-286 Q225E): as the sequence (Q9H161 200-286) above, with Q26E counted along it
# Chain of HOXB6 (Homo sapiens, UniProt P17509 132-218, K202E) (P17509 132-218 K202E): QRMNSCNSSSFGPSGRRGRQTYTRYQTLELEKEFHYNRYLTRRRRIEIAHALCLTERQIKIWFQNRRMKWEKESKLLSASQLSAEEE
# Chain of HOXB6 (Homo sapiens, UniProt P17509 132-218) (P17509 132-218): as the sequence (P17509 132-218 K202E) above, with E71K counted along it
sequence,measurement,setting,value
CAGTCGCC,binding signal,ALX4 [1],"8.23 upbm affinity estimate (log intensity, higher = more binding, comparable within an allelic series)"
same,binding signal,ALX4 [2],"8.19 upbm affinity estimate (log intensity, higher = more binding, comparable within an allelic series)"
TCAATGAA,binding signal,ALX4 [1],"10.1 upbm affinity estimate (log intensity, higher = more binding, comparable within an allelic series)"
same,binding signal,ALX4 [2],"9.63 upbm affinity estimate (log intensity, higher = more binding, comparable within an allelic series)"
CCTGCAGG,binding signal,ALX4 [1],"8.12 upbm affinity estimate (log intensity, higher = more binding, comparable within an allelic series)"
same,binding signal,HOXB6 [3],"9.05 upbm affinity estimate (log intensity, higher = more binding, comparable within an allelic series)"
same,binding signal,ALX4 [2],"8.04 upbm affinity estimate (log intensity, higher = more binding, comparable within an allelic series)"
same,binding signal,HOXB6 [4],"8.92 upbm affinity estimate (log intensity, higher = more binding, comparable within an allelic series)"
CTCCCTTC,binding signal,ALX4 [1],"7.88 upbm affinity estimate (log intensity, higher = more binding, comparable within an allelic series)"
same,binding signal,ALX4 [2],"8.19 upbm affinity estimate (log intensity, higher = more binding, comparable within an allelic series)"
CCAGGACG,binding signal,ALX4 [1],"8.2 upbm affinity estimate (log intensity, higher = more binding, comparable within an allelic series)"
same,binding signal,ALX4 [2],"8.31 upbm affinity estimate (log intensity, higher = more binding, comparable within an allelic series)"
CTCCGGCC,binding signal,ALX4 [1],"8.03 upbm affinity estimate (log intensity, higher = more binding, comparable within an allelic series)"
same,binding signal,ALX4 [2],"8.06 upbm affinity estimate (log intensity, higher = more binding, comparable within an allelic series)"
ATCAATCA,binding signal,ALX4 [1],"11.7 upbm affinity estimate (log intensity, higher = more binding, comparable within an allelic series)"
same,binding signal,ALX4 [2],"10.5 upbm affinity estimate (log intensity, higher = more binding, comparable within an allelic series)"
AGAGAGCG,binding signal,ALX4 [1],"8.15 upbm affinity estimate (log intensity, higher = more binding, comparable within an allelic series)"
same,binding signal,ALX4 [2],"8.26 upbm affinity estimate (log intensity, higher = more binding, comparable within an allelic series)"
GGCATGCC,binding signal,ALX4 [1],"8.37 upbm affinity estimate (log intensity, higher = more binding, comparable within an allelic series)"
same,binding signal,ALX4 [2],"8.31 upbm affinity estimate (log intensity, higher = more binding, comparable within an allelic series)"
ATAACCAA,binding signal,ALX4 [1],"10.1 upbm affinity estimate (log intensity, higher = more binding, comparable within an allelic series)"
same,binding signal,ALX4 [2],"9.6 upbm affinity estimate (log intensity, higher = more binding, comparable within an allelic series)"
CCCGGAAG,binding signal,ALX4 [1],"7.9 upbm affinity estimate (log intensity, higher = more binding, comparable within an allelic series)"
same,binding signal,ALX4 [2],"8.04 upbm affinity estimate (log intensity, higher = more binding, comparable within an allelic series)"
GTAAAATA,binding signal,ALX4 [1],"10.2 upbm affinity estimate (log intensity, higher = more binding, comparable within an allelic series)"
same,binding signal,ALX4 [2],"9.6 upbm affinity estimate (log intensity, higher = more binding, comparable within an allelic series)"
ATGATAAA,binding signal,ALX4 [1],"10.4 upbm affinity estimate (log intensity, higher = more binding, comparable within an allelic series)"
same,binding signal,ALX4 [2],"9.81 upbm affinity estimate (log intensity, higher = more binding, comparable within an allelic series)"
GGTGGCCA,binding signal,ALX4 [1],"8.06 upbm affinity estimate (log intensity, higher = more binding, comparable within an allelic series)"
same,binding signal,ALX4 [2],"8.37 upbm affinity estimate (log intensity, higher = more binding, comparable within an allelic series)"
ACCTCCTC,binding signal,ALX4 [1],"8.28 upbm affinity estimate (log intensity, higher = more binding, comparable within an allelic series)"
same,binding signal,ALX4 [2],"8.12 upbm affinity estimate (log intensity, higher = more binding, comparable within an allelic series)"
CCCTCACG,binding signal,ALX4 [1],"8.1 upbm affinity estimate (log intensity, higher = more binding, comparable within an allelic series)"
same,binding signal,ALX4 [2],"8.28 upbm affinity estimate (log intensity, higher = more binding, comparable within an allelic series)"
TCCGATAA,binding signal,ALX4 [1],"10.1 upbm affinity estimate (log intensity, higher = more binding, comparable within an allelic series)"
same,binding signal,ALX4 [2],"9.41 upbm affinity estimate (log intensity, higher = more binding, comparable within an allelic series)"
TATTTTGA,binding signal,ALX4 [1],"9.82 upbm affinity estimate (log intensity, higher = more binding, comparable within an allelic series)"
same,binding signal,ALX4 [2],"9.39 upbm affinity estimate (log intensity, higher = more binding, comparable within an allelic series)"
CTCGATCC,binding signal,ALX4 [1],"8.2 upbm affinity estimate (log intensity, higher = more binding, comparable within an allelic series)"
same,binding signal,ALX4 [2],"8.33 upbm affinity estimate (log intensity, higher = more binding, comparable within an allelic series)"
CCTCAGGC,binding signal,ALX4 [1],"8.2 upbm affinity estimate (log intensity, higher = more binding, comparable within an allelic series)"
same,binding signal,ALX4 [2],"8.19 upbm affinity estimate (log intensity, higher = more binding, comparable within an allelic series)"
CGCCCTTC,binding signal,ALX4 [1],"8.03 upbm affinity estimate (log intensity, higher = more binding, comparable within an allelic series)"
same,binding signal,ALX4 [2],"8.24 upbm affinity estimate (log intensity, higher = more binding, comparable within an allelic series)"
CGAGGGCA,binding signal,ALX4 [1],"8.31 upbm affinity estimate (log intensity, higher = more binding, comparable within an allelic series)"
same,binding signal,PRRX1 [5],"9.29 upbm affinity estimate (log intensity, higher = more binding, comparable within an allelic series)"
same,binding signal,ALX4 [2],"8.26 upbm affinity estimate (log intensity, higher = more binding, comparable within an allelic series)"
same,binding signal,PRRX1 [6],"9.63 upbm affinity estimate (log intensity, higher = more binding, comparable within an allelic series)"
CGGATGTC,binding signal,ALX4 [1],"8.26 upbm affinity estimate (log intensity, higher = more binding, comparable within an allelic series)"
same,binding signal,ALX4 [2],"8.17 upbm affinity estimate (log intensity, higher = more binding, comparable within an allelic series)"
CCATCGGA,binding signal,ALX4 [1],"8.15 upbm affinity estimate (log intensity, higher = more binding, comparable within an allelic series)"
same,binding signal,ALX4 [2],"8.29 upbm affinity estimate (log intensity, higher = more binding, comparable within an allelic series)"
CCGCGAAG,binding signal,ALX4 [1],"8.14 upbm affinity estimate (log intensity, higher = more binding, comparable within an allelic series)"
same,binding signal,ALX4 [2],"8.32 upbm affinity estimate (log intensity, higher = more binding, comparable within an allelic series)"
CTCGGGTC,binding signal,ALX4 [1],"8.18 upbm affinity estimate (log intensity, higher = more binding, comparable within an allelic series)"
same,binding signal,ALX4 [2],"8.25 upbm affinity estimate (log intensity, higher = more binding, comparable within an allelic series)"
ATTAACCA,binding signal,ALX4 [1],"12.4 upbm affinity estimate (log intensity, higher = more binding, comparable within an allelic series)"
same,binding signal,ALX4 [2],"11.3 upbm affinity estimate (log intensity, higher = more binding, comparable within an allelic series)"
GACGCGGC,binding signal,ALX4 [1],"8.04 upbm affinity estimate (log intensity, higher = more binding, comparable within an allelic series)"
same,binding signal,ALX4 [2],"8.07 upbm affinity estimate (log intensity, higher = more binding, comparable within an allelic series)"
ATAACCTC,binding signal,ALX4 [1],"9.88 upbm affinity estimate (log intensity, higher = more binding, comparable within an allelic series)"
same,binding signal,ALX4 [2],"9.24 upbm affinity estimate (log intensity, higher = more binding, comparable within an allelic series)"
AGAGCCTC,binding signal,ALX4 [1],"7.96 upbm affinity estimate (log intensity, higher = more binding, comparable within an allelic series)"
same,binding signal,ALX4 [2],"7.95 upbm affinity estimate (log intensity, higher = more binding, comparable within an allelic series)"
CTGTCCAC,binding signal,ALX4 [1],"7.93 upbm affinity estimate (log intensity, higher = more binding, comparable within an allelic series)"
same,binding signal,ALX4 [2],"8.3 upbm affinity estimate (log intensity, higher = more binding, comparable within an allelic series)"
AGCCGTGC,binding signal,ALX4 [1],"7.92 upbm affinity estimate (log intensity, higher = more binding, comparable within an allelic series)"
same,binding signal,ALX4 [2],"8.07 upbm affinity estimate (log intensity, higher = more binding, comparable within an allelic series)"
